Most compounds without a hit are left out; they make up all but 4.9% or so of the library.
TIM10 inh: TIM10 yeast growth inhibition; S. cerevisiae TIM10 strain growth, BacTiter-Glo luminescence, 24 h; 1.4% of 330,000 active; AID 463195; inhibition, % at 10 µM;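 active = inhibition of 40% or more at the single tested concentration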;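 also: wild-type TIM10 isogenic control strain grown at permissive 25 °C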
NALP1 yeast inh: NALP1 inhibition. S. cerevisiae NALP1/ASC/caspase-1 growth, X-gal OD620, 72 h. inhibition, % at 10 µM. 0.61% of 280,000 active. AID 2071; in the data active = inhibition mostly above about 24%, no sharp cut-off; inactive = mostly below about 32%
SKKanGAS inh: blocks kanamycin growth of S. pyogenes SKKanGAS strain. BacTiter-Glo, 6 h. inhibition, % at 7.5 µM. 1.3% of 300,000 active. AID 1662;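 active = mean replicate score, as percent of positive control median, at least 50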;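 also: strain carries kanamycin resistance gene driven by streptokinase promoter and grows in 40 µg/ml kanamycin; loss of luminescence reflects streptokinase promoter inhibition or plain growth inhibition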
NALP3 yeast inh: blocks the NALP3 inflammasome reconstituted in yeast; 0.39% of 330,000 active; inhibition, % at 10 µM; Yeast reconstituted NLRP3/ASC/caspase-1, beta-gal luminescence, 24 h;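 active = inhibition of 50% or more; inactive = inhibition below 50%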
tim10-1 inh: tim10-1 yeast growth inhibition | inhibition, % at 20 µM | 2.2% of 330,000 active | S. cerevisiae tim10-1 ts strain growth, BacTiter-Glo, 24 h;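 active = inhibition of at least 40%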;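 also: mutant grown at 25 °C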
tim23-1 inh: growth inhibitors of tim23-1 mutant yeast; 1.3% of 330,000 active; AID 463212; S. cerevisiae tim23-1 growth, BacTiter-Glo luminescence, 24 h; inhibition, % at 20 µM;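 active = growth inhibition of the mutant yeast at or above 50%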;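 also: temperature-sensitive mutant grown at 25 °C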
TIM10 conf: confirmation of TIM10 yeast growth inhibitors; shares compounds with TIM10 inh; S. cerevisiae tim10 strain growth, BacTiter-Glo luminescence, 24 h; inhibition, % at 10 µM; 63% of 4,600 active; AID 463215;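 active = inhibition of yeast growth at or above a set limit in either of two replicates at 10 µM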; also: this counterscreen used the strain with wild-type TIM10
tim23-1 conf: tim23-1 yeast growth inhibition, confirmed. shares compounds with tim23-1 inh. S. cerevisiae tim23-1 growth, BacTiter-Glo luminescence, 24 h. inhibition, % at 20 µM. 83% of 4,400 active. AID 463218;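 active = inhibition above about 39% in either of two replicate wells at 20 µM, limit read from the data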;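 also: temperature-sensitive tim23-1 mutant grown at 25 °C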
Each line names hits and unclear results; the compound was inactive in the other large screens (follow-up assays come after a bar, where shown).

Cc1ccc(C(=O)COC(=O)c2cn3ccccc3n2)cc1	TIM10 inh 48, tim23-1 inh 57 | TIM10 conf 42 | tim23-1 conf 69
CN(C(=O)COC(=O)c1cc2ccccc2cc1O)c1ccccc1	TIM10 inh 40, tim23-1 inh 62 (no result: NALP1 yeast inh, SKKanGAS inh) | TIM10 conf 47 | tim23-1 conf 48
COc1cc(OC)cc(-c2nc3ccccc3c(=O)o2)c1	none
Cc1cc2n(n1)C(c1ccc(N(C)C)cc1)Nc1ccccc1-2 (configuration not stated)	TIM10 inh 40, tim23-1 inh 55 | TIM10 conf 34 | tim23-1 conf 64
O=C(Nc1ccccc1)Nc1ccc(Cl)c([N+](=O)[O-])c1	none
CC1(c2ccccc2)ON(c2ccccc2C(F)(F)F)C1=O (configuration not stated)	TIM10 inh 54, tim23-1 inh 62 (no result: NALP1 yeast inh, SKKanGAS inh) | TIM10 conf 65 | tim23-1 conf inactive
COc1ccc(CC(=O)NC2CCS(=O)(=O)C2)cc1 (configuration not stated)	none (no result: NALP1 yeast inh)
COc1ccccc1NC(=O)c1ccc2c(c1)N(CC#N)C(=O)C(C)(C)O2	none
O=C(Cn1c(O)c(/C=C2\C=Nc3ccccc32)sc1=O)N1CCOCC1	none
CCCOC(=O)Oc1ccc2c(=O)c(Oc3cc(C)cc(C)c3)coc2c1	TIM10 inh 47, tim23-1 inh 51 | TIM10 conf 41 | tim23-1 conf 53
CCN(CC)CCNC(=O)c1ccc2c(c1NCCO)C(=O)c1ccccc1C2=O	TIM10 inh 43, SKKanGAS inh 51, tim23-1 inh 70 | TIM10 conf 48 | tim23-1 conf 60
C=C(C)Cn1c(=O)c2c(nc3n2CCCN3Cc2ccccc2)n(C)c1=O	none
Clc1ccc2c(c1)C(C1=NCCN1)c1ccccc1CS2 (configuration not stated)	none
COc1cc(/C=C2\CCC/C(=C\c3ccc(O)c(OC)c3)C2=O)ccc1O	TIM10 inh 41, SKKanGAS inh 65, tim23-1 inh 82 | TIM10 conf 39 | tim23-1 conf 52
CCCCNC(=S)N/N=C/c1ccccc1F	TIM10 inh 47, tim23-1 inh 51 | TIM10 conf inactive | tim23-1 conf 40
Nc1ccc(-c2nc3ncccc3o2)c(O)c1	TIM10 inh 50, tim23-1 inh 58 | TIM10 conf 43 | tim23-1 conf 65
Cc1cccc2c1[nH]c1nc(N/N=C\c3ccco3)nnc12	none
CC(C)(C)n1cnc2cc(NCc3ccc(Br)cc3)ccc21	TIM10 inh 53, tim23-1 inh 54 | TIM10 conf 37 | tim23-1 conf 69
COc1cc(C(CC(=O)Nc2cccc(C)n2)N2Cc3ccccc3C2=O)cc(OC)c1OC (configuration not stated)	none
COc1ccccc1C(=O)Nc1ccc2c(c1)C(=O)NC2=O	none
Cc1c(C(=O)Oc2cccc3cccnc23)oc2ccccc12	TIM10 inh 53, tim23-1 inh 65 | TIM10 conf 40 | tim23-1 conf 58
O=C1C(=O)c2ccc(-c3ccccc3)cc2-c2ccccc21	TIM10 inh 44, SKKanGAS inh 101, tim23-1 inh 59 | TIM10 conf 61 | tim23-1 conf 56
Nc1ccccc1N=c1ssnc1Cl	none (no result: TIM10 inh, SKKanGAS inh, NALP3 yeast inh, tim10-1 inh, tim23-1 inh)
C=C(C)C1CC=C(C)/C(=N/NC(=O)CNc2ccc(C)cc2C)C1 (configuration not stated)	none (no result: TIM10 inh, NALP3 yeast inh, tim10-1 inh, tim23-1 inh)
CCOc1ccc(N2CC(C(=O)NCCCc3ccccc3)CC2=O)cc1 (configuration not stated)	none (no result: NALP1 yeast inh, SKKanGAS inh)
CCC(C)c1ccc(NC(=O)c2[nH]c(C)c(C(C)=O)c2C)cc1 (configuration not stated)	TIM10 inh 43, tim23-1 inh 53 | TIM10 conf inactive | tim23-1 conf 52
Cc1no[n+]([O-])c1COc1cccc(/C=C2\N=C(c3ccccc3)OC2=O)c1	none
CN(C)S(=O)(=O)N1CCN(CC(O)COc2ccc(-c3ccccc3)cc2)CC1 (configuration not stated)	none
COc1ccccc1CSc1nc2c(c(=O)n(C)c(=O)n2C)n1C	none
O=C(Nc1ccc(-c2cn3ccccc3n2)cc1)c1ccco1	TIM10 inh 44, tim23-1 inh 59 | TIM10 conf inactive | tim23-1 conf 59
